# Where “and” joins values, the source holds several entries; their conditions need not be identical. Equal entries are not always repeated. Values without a mark were called inactive. Records with an inconclusive call do not appear. Where a call stands in place of a potency, no number is given. Calls of active or inactive are those of the source. Unless noted, the call rests on the fitted dose curve; in most records, active means well fitted curve in the direction sought with a large enough effect in the repeat runs; inconclusive means weak or mixed curves; inactive means no such curve, though single readings can be large; an effect the other way counts as inactive or inconclusive.
# Columns and labels:
# [1] = qHTS assay for small molecule agonists of the p53 signaling pathway (AID 651631; calls by dose curve; further: nearly all actives have a fitted effect of over 15% in size)
# Summary of the method: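 HCT-116 cells carrying a stable p53 response element–beta-lactamase reporter were plated, rested 5 h at 37 °C, then exposed to compound in DMSO for 16 h at 37 °C; reporter activity was read as FRET substrate fluorescence after 2 h at room temperature.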
# Aromatase (Homo sapiens) = Aromatase (Homo sapiens) (UniProt P11511); assay: qHTS assay to identify aromatase inhibitors (AID 743083); further: nearly all actives have a fitted effect of over 55% in size
# Aromatase (Homo sapiens), sequence (P11511 whole entry, looked up): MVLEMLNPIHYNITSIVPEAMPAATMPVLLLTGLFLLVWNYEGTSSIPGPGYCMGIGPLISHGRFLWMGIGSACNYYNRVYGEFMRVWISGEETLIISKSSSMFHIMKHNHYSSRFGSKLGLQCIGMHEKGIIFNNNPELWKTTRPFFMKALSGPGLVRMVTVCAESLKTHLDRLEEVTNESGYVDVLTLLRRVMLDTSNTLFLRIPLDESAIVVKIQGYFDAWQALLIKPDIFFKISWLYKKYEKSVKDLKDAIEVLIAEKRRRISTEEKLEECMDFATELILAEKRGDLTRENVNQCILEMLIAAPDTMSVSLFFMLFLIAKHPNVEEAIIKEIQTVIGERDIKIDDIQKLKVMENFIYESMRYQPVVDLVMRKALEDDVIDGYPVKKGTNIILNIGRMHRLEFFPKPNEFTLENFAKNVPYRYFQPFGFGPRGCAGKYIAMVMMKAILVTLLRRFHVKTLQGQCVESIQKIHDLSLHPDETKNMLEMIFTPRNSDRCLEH
# [2] = target: Aryl hydrocarbon receptor (Homo sapiens) (UniProt P35869); assay: qHTS assay to identify small molecule that activate the aryl hydrocarbon receptor (AhR) signaling pathway (AID 743085);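 further: HG2L7.5c1 human HepG2 liver cells with stably integrated DRE-driven firefly reporter; nearly all actives have a fitted effect of over 15% in size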
# Aryl hydrocarbon receptor (Homo sapiens), sequence (P35869 whole entry, looked up): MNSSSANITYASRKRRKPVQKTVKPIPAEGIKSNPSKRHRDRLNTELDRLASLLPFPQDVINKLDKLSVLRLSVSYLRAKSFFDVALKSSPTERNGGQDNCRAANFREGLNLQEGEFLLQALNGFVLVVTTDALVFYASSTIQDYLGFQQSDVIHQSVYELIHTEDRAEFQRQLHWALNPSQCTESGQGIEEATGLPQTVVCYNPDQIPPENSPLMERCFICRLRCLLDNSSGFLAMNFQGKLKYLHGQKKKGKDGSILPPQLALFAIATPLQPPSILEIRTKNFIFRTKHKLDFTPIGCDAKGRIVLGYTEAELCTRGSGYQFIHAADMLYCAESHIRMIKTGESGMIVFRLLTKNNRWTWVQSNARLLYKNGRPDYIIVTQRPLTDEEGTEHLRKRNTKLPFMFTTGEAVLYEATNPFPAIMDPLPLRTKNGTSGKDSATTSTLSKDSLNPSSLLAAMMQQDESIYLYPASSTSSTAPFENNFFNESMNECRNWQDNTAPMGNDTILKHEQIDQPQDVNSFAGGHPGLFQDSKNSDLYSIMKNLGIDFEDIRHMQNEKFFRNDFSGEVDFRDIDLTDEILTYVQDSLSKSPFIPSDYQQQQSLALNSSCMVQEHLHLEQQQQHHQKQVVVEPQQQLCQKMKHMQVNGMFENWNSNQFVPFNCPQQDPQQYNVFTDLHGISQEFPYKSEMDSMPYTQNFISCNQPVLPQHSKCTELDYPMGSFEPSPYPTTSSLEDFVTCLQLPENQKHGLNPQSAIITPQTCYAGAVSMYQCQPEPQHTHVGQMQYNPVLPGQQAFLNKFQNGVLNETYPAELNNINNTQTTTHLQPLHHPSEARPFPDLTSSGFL
# Summary of the method: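 HepG2 cells (HG2L7.5c1) stably carrying a firefly luciferase reporter driven by 20 dioxin responsive elements were exposed to compound for 24 h at 37C after a 5 h settling period; luminescence rise (ONE-Glo) indicated activation.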
# [3] = qHTS assay to identify small molecule agonists of H2AX (AID 1224845; active means well fitted activation curve with a large enough effect in the signal ratio in the repeat runs, not every such curve was filed as active; the % refers to the signal ratio)
# Summary of the method: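 Wild-type CHO-K1 cells plated overnight, then exposed 3 hr at 37C to compounds at 15 concentrations (0.76% DMSO). Lysed, then HTRF anti-pH2AX(S139)-cryptate/anti-H2AX-d2 detection after 24 hr at room temperature; emissions 665 and 620 nm.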
# [4] = Caspase-3/7 induction in HepG2 cells by small molecules, qHTS assay (AID 1346978); further: nearly all actives have a fitted effect of over 15% in size
# Summary of the method: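 Wild-type HepG2 cells (2,000/well) were settled 5 h at 37 C, 5% CO2, then exposed to compounds in DMSO for 17 h. Caspase-3/7 activity was read by luminescence 30 min after adding Caspase-Glo 3/7 reagent at room temperature.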
# [5] = target: Acetylcholinesterase (Homo sapiens) (UniProt P22303); assay: Acetylcholinesterase (AChE) small molecule antagonists: colormetric cell-based qHTS assay (AID 1347395; calls by dose curve; further: nearly all actives have a fitted effect of over 30% in size)
# Acetylcholinesterase (Homo sapiens), sequence (P22303 whole entry, looked up): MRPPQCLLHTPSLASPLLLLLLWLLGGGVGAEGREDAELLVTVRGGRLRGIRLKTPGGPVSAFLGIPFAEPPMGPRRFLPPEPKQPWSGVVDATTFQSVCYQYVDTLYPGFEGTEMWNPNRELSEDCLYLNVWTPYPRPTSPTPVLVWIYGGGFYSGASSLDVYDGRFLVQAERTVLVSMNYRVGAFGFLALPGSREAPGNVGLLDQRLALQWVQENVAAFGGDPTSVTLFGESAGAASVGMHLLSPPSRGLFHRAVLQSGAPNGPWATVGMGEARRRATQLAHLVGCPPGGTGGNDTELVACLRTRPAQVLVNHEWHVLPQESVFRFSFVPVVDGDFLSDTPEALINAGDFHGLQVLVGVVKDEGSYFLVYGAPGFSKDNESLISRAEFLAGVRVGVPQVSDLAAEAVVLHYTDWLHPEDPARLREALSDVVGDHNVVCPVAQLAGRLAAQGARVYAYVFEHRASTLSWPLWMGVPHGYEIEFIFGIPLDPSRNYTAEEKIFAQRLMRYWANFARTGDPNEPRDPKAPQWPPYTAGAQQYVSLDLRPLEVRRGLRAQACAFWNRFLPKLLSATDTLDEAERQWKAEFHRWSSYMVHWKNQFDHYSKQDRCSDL
# Summary of the method: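 SH-SY5Y cells, plated overnight at 37 C, were exposed to compounds for 30 min at 37 C and 5% CO2. Acetylthiocholine plus DTNB was then added, and thiocholine from endogenous AChE was quantified colorimetrically after 90 min at 37 C.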
# [6] = target: Acetylcholinesterase (Homo sapiens) (UniProt P22303); assay: Acetylcholinesterase (AChE) small molecule antagonists: enzyme-based qHTS assay (AID 1347397; calls by dose curve; further: nearly all actives have a fitted effect of over 55% in size); conditions: Potency: AChE enzyme activity inhibition; outcome: AChE enzyme activity inhibition
# Summary of the method: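 Tox21 library chemicals are tested in qHTS format against recombinant human AChE. The enzyme, dispensed at 50 mU/mL, sits with compound for 30 min at room temperature. A DTNB–acetylthiocholine cocktail follows, and colour is read after 10 min.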
# [7] = target: Acetylcholinesterase (Homo sapiens) (UniProt P22303); assay: Acetylcholinesterase (AChE) small molecule antagonists: fluorescence cell-based qHTS assay (AID 1347398; calls by dose curve; further: nearly all actives have a fitted effect of over 50% in size); conditions: Potency: AChE activity; outcome: AChE activity
# Summary of the method: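 Cellular AChE inhibition: SH-SY5Y cells treated with test chemical for 30 min at 37 C, then acetylthiocholine hydrolysis followed over 40 min at room temperature via thiocholine-reactive Thiolite Green fluorescence (490/520 nm).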
# [8] = target: Acetylcholinesterase (Homo sapiens) (UniProt P22303); assay: Acetylcholinesterase (AChE) small molecule antagonists: enzyme-based qHTS assay with human liver microsomes (AID 1347399; calls by dose curve; further: nearly all actives have a fitted effect of over 60% in size); conditions: Potency: qHTS inhibition; outcome: qHTS inhibition
# Summary of the method: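 Recombinant human AChE (50 mU/mL in the enzyme mix) and human liver microsomes (0.25 mg/mL final) were preincubated with compound and NADPH (0.25 mg/mL final) for 30 min at 37 C. Acetylthiocholine/DTNB was then added; thiocholine was read colorimetrically after 10 min at room temperature.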
# [9] = target: Glucocorticoid receptor (Homo sapiens) (UniProt P04150); assay: qHTS assay to identify small molecule antagonists of the glucocorticoid receptor (GR) signaling pathway (AID 720692; active means well fitted inhibition curve with a large enough effect in the signal ratio in the repeat runs, not every such curve was filed as active; the % refers to the signal ratio)
# Glucocorticoid receptor (Homo sapiens), sequence (P04150 whole entry, looked up): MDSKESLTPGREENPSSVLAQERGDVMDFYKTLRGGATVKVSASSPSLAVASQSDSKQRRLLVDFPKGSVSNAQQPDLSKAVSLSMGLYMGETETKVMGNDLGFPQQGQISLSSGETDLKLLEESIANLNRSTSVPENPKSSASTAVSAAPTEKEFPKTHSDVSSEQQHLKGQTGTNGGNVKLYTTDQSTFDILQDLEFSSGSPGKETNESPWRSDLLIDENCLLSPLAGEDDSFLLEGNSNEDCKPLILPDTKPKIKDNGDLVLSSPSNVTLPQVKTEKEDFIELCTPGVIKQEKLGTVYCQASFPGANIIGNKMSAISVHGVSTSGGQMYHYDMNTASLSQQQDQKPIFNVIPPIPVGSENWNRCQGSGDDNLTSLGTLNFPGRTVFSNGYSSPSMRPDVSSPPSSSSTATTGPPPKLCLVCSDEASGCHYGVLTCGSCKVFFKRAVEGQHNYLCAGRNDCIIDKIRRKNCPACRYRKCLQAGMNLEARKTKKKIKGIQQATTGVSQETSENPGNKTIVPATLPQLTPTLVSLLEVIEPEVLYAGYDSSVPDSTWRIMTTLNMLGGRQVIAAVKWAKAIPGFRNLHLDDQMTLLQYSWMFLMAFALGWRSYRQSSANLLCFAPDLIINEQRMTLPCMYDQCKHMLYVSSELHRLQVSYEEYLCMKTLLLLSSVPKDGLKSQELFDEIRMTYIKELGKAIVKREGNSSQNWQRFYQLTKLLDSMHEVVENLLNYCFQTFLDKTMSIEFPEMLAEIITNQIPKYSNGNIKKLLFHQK
# Summary of the method: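 GRE-bla HeLa line, dex-stimulated (5 nM final). Compound exposure 18 h, 37 C. Beta-lactamase FRET read after 2 h RT substrate.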
# [10] = qHTS assay to identify small molecule agonists of the estrogen related receptor signaling pathway with the pleiotropic PPARgamma coactivator (PGC) from Tox21 10K library (AID 1224842); further: nearly all actives have a fitted effect of over 15% in size
# Summary of the method: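 PGC/ERR reporter cells (NTP line) were seeded 2,000 per well, rested 6 h at 37 C/5% CO2, then pin-dosed with compounds in DMSO for 18 h at 37 C; luciferase read by One-Glo luminescence after 30 min at room temperature.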
# [11] = qHTS assay to identify small molecule agonists of the estrogen related receptor (ERR) signaling pathway from Tox21 library (AID 1224849; calls by dose curve; further: nearly all actives have a fitted effect of over 15% in size); conditions: ERR reporter cell line, ONE-Glo luciferase, 18 h; at 92.4 µM (top of the series) unless noted
# Summary of the method: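 Reporter cells (ERR, NTP source) treated with Tox21 10K compounds 18 h, 37 C. Readout: ONE-Glo luminescence, 30 min RT.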
# [12] = qHTS assay for small molecule disruptors of the mitochondrial membrane potential (AID 720635); further: potency means the concentration at half of the fitted maximal effect
# Summary of the method: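 HepG2 cells (2,000/well) attached overnight at 37C, then took compound for 1 hr at 37C, 5% CO2. Mito-MPS dye was added for 30 min; fluorescence was read at 490/535 nm (monomers) and 540/590 nm (aggregates).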
# [13] = qHTS assay to test for compound auto fluorescence at 535 nm (green) in HepG2 cells (AID 720675)
# [14] = qHTS assay to test for compound auto fluorescence at 460 nm (blue) in HEK293 cells (AID 720678)
# Summary of the method: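 Blue-channel (Ex/Em 405/460 nm) intensity measured in HEK293 cultures after overnight compound exposure at 37C; signal expressed relative to triamterene. Cells plated 2,000 per well in 10% dialyzed FBS medium and allowed 4-5 hr to attach.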
# [15] = qHTS assay to test for compound auto fluorescence at 590 nm (red) in HEK293 cells (AID 720679)
# Summary of the method: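 Red-channel autofluorescence (Ex/Em 540/590 nm; Rose Bengal sodium reference) was measured after overnight 37C, 5% CO2 exposure of attached HEK293 cells, 2,000 per well in medium with 10% dialyzed FBS.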
# [16] = qHTS assay to test for compound auto fluorescence at 535 nm (green) in HEK293 cells (AID 720680)
# [17] = qHTS assay to test for compound auto fluorescence at 460 nm (blue) in HEK293 cell free culture (AID 720681)
# Summary of the method: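 Test compounds were pinned into cell-free culture medium (DMEM with 10% FBS) and fluorescence was read directly at Ex/Em 405/460 nm. Signals were expressed as fluorescence equivalents of triamterene, with DMSO vehicle as control.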
# [18] = qHTS assay to test for compound auto fluorescence at 535 nm (green) in HEK293 cell free culture (AID 720682)
# Summary of the method: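 Read-out: 485/535 nm fluorescence intensity, calibrated against fluorescein. Medium only (DMEM + 10% FBS, no cells); test compound or DMSO vehicle added by pintool before plate reading.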
# [19] = qHTS assay to test for compound auto fluorescence at 590 nm (red) in HEK293 cell free culture (AID 720683)
# Summary of the method: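 Tox21 10K library compounds were pinned into cell-free DMEM with 10% FBS and fluorescence was read at excitation 540 nm. Activity is expressed as Rose Bengal sodium equivalency.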
# [20] = qHTS assay to test for compound auto fluorescence at 590 nm (red) in HepG2 cell free culture (AID 720684)
# Summary of the method: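 Readout: intrinsic compound fluorescence at 590 nm emission after 540 nm excitation, scaled to Rose Bengal sodium. Matrix was cell-free MEM with 10% FBS; DMSO vehicle wells served as control.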
# [21] = qHTS assay to test for compound auto fluorescence at 460 nm (blue) in HepG2 cell free culture (AID 720685)
# Summary of the method: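 Cell-free plates of MEM plus 10% FBS received 23 nL compound or DMSO vehicle; blue-channel (405/460 nm) intensity scored against triamterene as reference fluorophore.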
# [22] = qHTS assay to test for compound auto fluorescence at 535 nm (green) in HepG2 cell free culture (AID 720686)
# [23] = qHTS assay to test for compound auto fluorescence at 460 nm (blue) in HepG2 cells (AID 720687)
# Summary of the method: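 Cells (2,000/well in MEM with 10% FBS) attached overnight at 37 C, then were exposed to compound or DMSO for 1 hr at 37 C, 5% CO2. Fluorescence read at Ex/Em 405/460 nm, expressed as triamterene-equivalent signal.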
# [24] = qHTS RealTime-Glo MT Cell Viability Assay in HEK293 cells - 0 hour (AID 1224880); further: top concentration of the series differs between compounds; nearly all actives have a fitted effect of over 45% in size
# Summary of the method: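 Measured as luminescence from the same continuously cultured HEK293 wells at successive time points (0, 8, 16, 24, 32, 40 h) after compound addition. Reagent present from seeding; dosing at 5 h; incubation 37 C.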
# [25] = qHTS assay to identify small molecule phospholipidosis (PLD) inducers (AID 1259344; active means well fitted curve in the direction sought with a large enough effect; an effect the other way counts as inactive or inconclusive)
# Summary of the method: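 Cells (HepG2, 900 per well) attach for 4 h, receive LipidTOX Red and compound together, incubate 24 h at 37 C, are fixed 30 min with paraformaldehyde/Hoechst, then imaged at one site per well.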
# [26] = qHTS assay to identify small molecule antagonists of the progesterone receptor (PR) signaling pathway - cell viability counter screen (AID 1346798); further: nearly all actives have a fitted effect of over 50% in size
# Summary of the method: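 PR-UAS-bla HEK293T cells in medium with 2% charcoal-stripped FBS were treated with compounds plus R5020 for 16 hr at 37C. Cell viability was then read by CellTiter-Glo luminescence after 30 min at room temperature in the same wells.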
smiles,measurement,setting,value
Cc1cc([N+](=O)[O-])ccc1N,Potency,[1],inactive
same,Potency,Aromatase (Homo sapiens),inactive
same,Potency,[2],inactive
same,Potency,[3],inactive
same,Potency,[4],inactive
same,Potency,[5],inactive
same,Potency,[6],inactive
same,Potency,[7],inactive
same,Potency,[8],inactive
Cc1cccc(C)c1,Potency,[9],inactive
same,Potency,Aromatase (Homo sapiens),inactive
same,Potency,[10],inactive
same,Potency,[3],inactive
same,"activity change, positive = activation",[11],1.06%
same,Potency,[4],inactive
same,Potency,[5],inactive
same,Potency,[6],inactive
same,Potency,[7],inactive
same,Potency,[8],inactive
CC(C)(C)c1ccc(O)cc1,Potency,[12],55.8 µM (active) and 43.3 µM (active)
same,Potency,[13],inactive
same,Potency,[14],inactive
same,outcome,[15],inactive
same,Potency,[16],inactive
same,Potency,[17],inactive
same,Potency,[18],inactive
same,outcome,[19],inactive
same,outcome,[20],inactive
same,Potency,[21],inactive
same,Potency,[22],inactive
same,Potency,[23],inactive
same,outcome,[24],inactive
same,Potency,[25],inactive
same,Potency,[26],inactive
